The values below come from PubChem BioAssay (NCI).

Several values for one entry are separate records, joined by “and”; a condition that tells them apart may be missing. Identical values can stand only once. This is part of a sample that, as a whole, favours compounds with a hit. Of some 79,000 tested, about 15% had one in any assay. The source holds several records for some structures; these can differ, active in one and inactive in another. Activity calls are given as the source filed them. Cut-off read from the data, not from the text of the source: active = growth inhibition above about 70%; inactive = the rest.

One assay can be described thus: NCI Yeast Anticancer Drug Screen. Data for the sgs1 strain (AID 173).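 Note: 0% = growth of vehicle-only control cultures.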 The settings on record: S. cerevisiae sgs1 mutant, at 100.0 µM, stronger effect = higher value. The method in brief: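 Compounds applied to genetically altered yeast; growth compared with vehicle-treated cultures to give % inhibition.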
On to `O=C(O)c1ccccc1/C=N/N=C1c2ccccc2-c2ccccc21`, for which the growth inhibition is 3% (inactive).

`O=C1CC(=O)c2ccccc21`: the growth inhibition is 57% (inactive).

Turning to `Nc1ncnc2c1ncn2C1OC(CO)CC1O` (configuration not stated), the growth inhibition is 90% (active).

A further assay can be described thus: NCI Yeast Anticancer Drug Screen. Data for the mlh1 rad18 strain (AID 175). The following applies: S. cerevisiae mlh1 rad18 strain growth inhibition; at 5.0 µM (retest, dose inferred, filed as 0.5); stronger effect = higher value. In outline:
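Cells of a genetically altered yeast strain, deficient in DNA damage repair, were treated with compound. Their growth was then compared with that of vehicle-treated cultures to give inhibition.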
`CS(=O)(=O)SCc1ccc([N+](=O)[O-])cc1`: the growth inhibition is -31% (inactive).

With `Cc1csc(=S)n1OC(=O)NC1CCCCC1`, the growth inhibition is 97% (active).

Turning to `CCOc1ccc(NC(=O)C2=C(C)NC(C)=C(C(=O)Nc3ccc(OCC)cc3)C2c2cccc([N+](=O)[O-])c2)cc1`, the growth inhibition was -7% (inactive).

With `CC(C)(C)N=C(NO)c1ccccc1`, the growth inhibition was 3% (inactive).

Regarding `CCCCC/C(=C(\C#N)C(=O)OCC)c1ccccc1`, the growth inhibition is -6% (inactive).

As to `O=C(NCCCl)Sc1ccc(Cl)cc1`, the growth inhibition is -141% (inactive).

As to `O=C1Nc2ccc(Br)cc2C1=Nc1ccc2c(c1)OCO2`, the growth inhibition was 33% (inactive).

In the case of `CCC(C)OC(=O)Nc1ccc(C)c(NC(=O)OC(C)CC)c1` (configuration not stated), the growth inhibition was 12% (inactive).

`O=C(O)c1cc2ccc(Cl)cc2c(O)c1C1=CCCCC1`: the growth inhibition is -7% (inactive).

Consider `CN(C)Cc1cc(N=Nc2ccc(Cl)cc2)ccc1OC(=O)c1ccccc1`, for which the growth inhibition is -9% (inactive).

As to `CN1CCN(C(=O)/C=C/C(=O)c2ccccc2)CC1`, the growth inhibition was -5% (inactive).

Consider `CCCC/C=C/C(C)(C(=O)OCC)C(=O)OCC`, for which the growth inhibition is 11% (inactive).

For the compound `Cc1nc(-c2cc3cc([N+](=O)[O-])ccc3oc2=O)cs1`, the growth inhibition is 16% (inactive).

For `Cc1nc2ccccc2nc1NNc1ccccc1`, the growth inhibition is -8% (inactive).

In the case of `CN(C)[C@@H]1C(=O)C(C(N)=O)=C(O)[C@@]2(O)C(=O)C3=C(O)c4c(O)cccc4C[C@H]3C[C@@H]12`, the growth inhibition is 38% (inactive).

As to `COc1ccc(NC(=O)CC2SC(=Nc3ccccc3C)NC2=O)c([N+](=O)[O-])c1` (configuration not stated), the growth inhibition was -1% (inactive).

Turning to `COc1cc(O)c2c(c1O)C(=O)c1cc(C)ncc1C2=O`, the growth inhibition was 17% (inactive).

Consider `CSc1nnc(SC)nn1`, for which the growth inhibition was 58% (inactive).

In the case of `COc1cc(/C=C2\CCC/C(=C\c3ccc(O)c(OC)c3)C2=O)ccc1O`, the growth inhibition is -3% (inactive).

Consider `CN(C)CCNC(=O)c1cccc2cc([N+](=O)[O-])ccc12`, for which the growth inhibition was 18% (inactive).

On to `CCC(C)(C)c1ccc(Oc2cccc(C(=O)O)c2)cc1`, for which the growth inhibition was 10% (inactive).

Consider `CCCCCCSc1ncnc2[nH]ncc12`, for which the growth inhibition was -1% (inactive).

Consider `CC(=O)Nc1ccc(/C=C/[N+](=O)[O-])cc1`, for which the growth inhibition is -96% (inactive).

Consider `CCOC(=O)c1[nH]n(-c2ccccc2)c(=O)c1C=NC(=S)C(N)=S`, for which the growth inhibition is -3% (inactive).

Take `CCCC(O)C1CC(C(C)C)CCC1C` (configuration not stated): the growth inhibition was -1% (inactive).

With `O=[n+]1c2ccccc2n([O-])c2cc(Br)ccc21`, the growth inhibition is 87% (active).

Regarding `CN(C)CCNC(=O)c1cccc2c1Oc1c(cccc1[N+](=O)[O-])O2`, the growth inhibition is 15% (inactive).

Turning to `Nc1ncc(-c2ccc(Br)cc2)s1`, the growth inhibition was 39% (inactive).

Consider `Cc1cc2cc3cc(C)c(N)cc3nc2cc1N`, for which the growth inhibition was 94% (active).

Consider `CC12C(=O)OC(=O)C(c3ccccc31)c1ccccc12`, for which the growth inhibition is 58% (inactive).

For the compound `c1ccc2c(OCC3CO3)cccc2c1` (configuration not stated), the growth inhibition was 14% (inactive).

Take `CCOC(=N)c1ccc(O)c(OC)c1`: the growth inhibition was -1% (inactive).

As for `Nc1cc(N)c(N=Nc2cccc3c(S(=O)(=O)O)cccc23)cc1N=Nc1cc([N+](=O)[O-])ccc1O`, the growth inhibition was 52% (inactive).

Consider `COC(=O)Oc1cc(Cl)c(Cl)cc1Cl`, for which the growth inhibition is 7% (inactive).

Regarding `O=C(O)C1CC(c2ccccc2)=NN1c1ccccc1` (configuration not stated), the growth inhibition was 52% (inactive).

Turning to `COc1cc([C@@H]2c3cc4c(cc3[C@@H](Nc3ccc(NC(=O)c5cc([N+](=O)[O-])cn5C)cc3)[C@H]3COC(=O)[C@H]23)OCO4)cc(OC)c1O`, the growth inhibition is 37% (inactive) and 80% (active).

Consider `O=C(O)c1ccccc1/C=N/N=C1c2ccccc2-c2ccccc21`, for which the growth inhibition is -1% (inactive).

As for `O=C1CC(=O)c2ccccc21`, the growth inhibition is 1% (inactive).

Regarding `Nc1ncnc2c1ncn2C1OC(CO)CC1O` (configuration not stated), the growth inhibition was 39% (inactive) and 11% (inactive).
